Screens deposited in PubChem by several laboratories.
Only some compounds are listed: those with a hit (about 1.5% of all), similar ones and a draw of the others.
LANA-H2B inh – blocks KSHV LANA binding to histone H2A/H2B; hit rate 0.6% among 320,000; AID 2629; cell-free LANA-H2A/H2B peptide, fluorescence polarization; inhibition, % (test concentration not listed); in the data active means inhibition mostly above about 10%, no sharp cut-off; inactive means mostly below about 6.7%
C-LANA FP – KSHV C-LANA DNA binding inhibition. AID 504423. inhibition, % at 9 µM. hit rate 0.078% among 340,000. MBP-C-LANA/FAM-LBS DNA binding, fluorescence polarization;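 active means highest replicate inhibition at or above 60% at 9 µM, even if other replicates fall short; inactive means all replicates below 60% inhibition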
GLD-1 RNA inh – GLD-1-TGE RNA interaction inhibition (C. elegans); Q17339; purified GLD-1 + fluorescein TGE RNA, fluorescence polarization; inhibition, % at 5.96 µM; hit rate 0.44% among 320,000; AID 2280;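 active means percent inhibition above a per-plate cutoff, the plate mean of test compounds plus 3 SD, cut at about 30% in these data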
Target sequence (Q17339 whole entry, looked up): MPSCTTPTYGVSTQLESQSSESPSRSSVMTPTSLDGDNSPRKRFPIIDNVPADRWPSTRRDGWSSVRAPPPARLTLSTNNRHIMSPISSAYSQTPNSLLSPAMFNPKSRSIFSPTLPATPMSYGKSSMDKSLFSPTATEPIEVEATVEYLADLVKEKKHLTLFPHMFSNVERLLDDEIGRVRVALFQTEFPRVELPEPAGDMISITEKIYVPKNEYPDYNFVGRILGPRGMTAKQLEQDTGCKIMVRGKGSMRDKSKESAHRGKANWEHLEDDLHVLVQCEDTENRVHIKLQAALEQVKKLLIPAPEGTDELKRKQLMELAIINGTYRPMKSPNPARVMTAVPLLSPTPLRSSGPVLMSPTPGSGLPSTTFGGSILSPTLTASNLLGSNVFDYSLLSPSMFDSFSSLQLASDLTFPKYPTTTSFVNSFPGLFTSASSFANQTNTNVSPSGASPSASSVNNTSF
Keap1-Nrf2 PPI – disrupts human Keap1 binding to Nrf2 peptide | AID 504523 | Keap1 Kelch-Nrf2 peptide fluorescence polarization, 1536-well | inhibition, % at 9.4 µM | hit rate 0.15% among 340,000 | Q14145; in the data active means inhibition above about 12%;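 further: human Keap1 Kelch domain with fluorescein labeled Nrf2 9mer peptide probe; higher means more block of Keap1 binding to Nrf2 peptide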
EBV gp42 inh – EBV gp42 inhibition | hit rate 0.42% among 220,000 | Q1HVG2 | Fluorescence polarization binding assay, mP read-out | AID 1085 | inhibition, % (tested at 21.74 µM); in the data active means inhibition above about 50%
Target sequence (Q1HVG2 whole entry, looked up): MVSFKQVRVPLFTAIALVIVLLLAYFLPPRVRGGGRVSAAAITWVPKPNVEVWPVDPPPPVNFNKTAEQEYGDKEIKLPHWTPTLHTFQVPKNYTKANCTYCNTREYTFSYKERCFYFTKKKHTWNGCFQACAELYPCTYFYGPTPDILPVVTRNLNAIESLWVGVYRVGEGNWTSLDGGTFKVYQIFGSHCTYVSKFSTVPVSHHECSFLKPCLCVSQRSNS
E coli Lon inh – inhibits E. coli Lon protease; P0A9M0; purified E. coli Lon protease, fluorescence polarization; inhibition, % at 7.94 µM; hit rate 0.42% among 360,000; AID 602123; in the data active means inhibition above about 13%, passing the limit was not always enough
GLD1 RNA confirm – confirmation of C. elegans GLD-1 TGE RNA binding inhibitors; shares compounds with GLD-1 RNA inh; GLD-1/FL-TGE RNA fluorescence polarization, biochemical; inhibition, % at 5.96 µM; hit rate 10% among 550; AID 2459;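 active means average inhibition across triplicates above the hit cutoff set in the primary screen, cut at about 32% in these data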
Of the large screens only hits and unclear results are named; the others gave an inactive call (follow-up assays come after a bar, where shown).

CC(=O)N1c2ccc(S(=O)(=O)N3CCCCC3)cc2CC1C(=O)Nc1ccccc1C(F)(F)F (stereo unspecified)	none (no result: EBV gp42 inh)
N=c1c2c(-c3ccccc3)c(-c3ccccc3)n(Cc3ccco3)c2ncn1CCCn1ccnc1	none
Clc1cccc(C2Nc3cccc4cccc(c34)N2)c1	GLD-1 RNA inh 32 (no result: EBV gp42 inh) | GLD1 RNA confirm inactive
O=C(N=Nc1c(O)[nH]c2ccc(Br)cc12)c1ccco1	none (no result: LANA-H2B inh, C-LANA FP, GLD-1 RNA inh, Keap1-Nrf2 PPI, EBV gp42 inh)
CCN(CC)S(=O)(=O)c1ccc(N2CCCC2)c(NS(=O)(=O)c2ccc(F)cc2)c1	GLD-1 RNA inh 34.1 | GLD1 RNA confirm 56.8
CCOC(=O)C1=C(CC)OC(N)=C(C#N)C1c1ccc(OC)cc1OC (stereo unspecified)	none
N#Cc1ccc(C(=O)NC(=S)N2CCN(C=O)CC2)cc1	none (no result: EBV gp42 inh)
CC(=O)Nc1ccc2nc3ccccc3nc2c1	GLD-1 RNA inh 48 | GLD1 RNA confirm 34
CC(C)OCC(O)CN1CCNCC1 (stereo unspecified)	none
CCC(CC)NC(=O)COn1nnc2ccc(S(=O)(=O)N3CCOCC3)cc21	none (no result: EBV gp42 inh)
Cc1ccc(/C=N/n2cnc3sc(-c4ccccc4)cc3c2=O)o1	GLD-1 RNA inh 65 | GLD1 RNA confirm inactive
CC(=O)C1=C(S(=O)(=O)c2ccc(C)cc2)CS(=O)(=O)C1	none (no result: LANA-H2B inh, GLD-1 RNA inh)
Cc1nnc(-c2cnn(C)c2N)n1Cc1ccc2c(c1)OCO2	none
O=C1NC(=S)N/C1=C/c1cc2c(cc1[N+](=O)[O-])OCO2	GLD-1 RNA inh 42 (no result: EBV gp42 inh) | GLD1 RNA confirm inactive
COc1ccc2c(c1)cc(C(=O)N[C@@H](Cc1ccccc1)C(=O)O)n2C	GLD-1 RNA inh 44 (no result: EBV gp42 inh) | GLD1 RNA confirm inactive
CCOC(=O)c1ccc(NS(=O)(=O)c2cc(-c3nnnn3C(C)C)ccc2OC)cc1	none
N#Cc1c(NCCCO)nc(NCc2ccccc2)c2c1CCN(Cc1ccccc1)C2	GLD-1 RNA inh 33 | GLD1 RNA confirm inactive
O=C(CSc1nnc(-c2ccccc2O)o1)N1CCOCC1	none (no result: LANA-H2B inh, GLD-1 RNA inh, EBV gp42 inh)
CCCCNc1c(-c2ccc(SC(C)CC)cc2)nc2cnccn12 (stereo unspecified)	GLD-1 RNA inh 43 (no result: EBV gp42 inh) | GLD1 RNA confirm inactive
CCCNC(=O)c1onc(CSc2ccc(Cl)cc2)c1C(=O)NCCC(C)C	GLD-1 RNA inh 44 (no result: EBV gp42 inh) | GLD1 RNA confirm inactive
COc1ccc(Nc2ncc3c(n2)CC(c2ccc(C)cc2)CC3=O)cc1 (stereo unspecified)	none
CCOC(=O)[C@]12CCC=C1N(Cc1ccco1)C(=O)[C@H](CC(=O)NCC1CCCCC1)C2	none (no result: LANA-H2B inh, C-LANA FP, GLD-1 RNA inh, Keap1-Nrf2 PPI, EBV gp42 inh)
CC1CCN(C(=O)COC(=O)C23CC4CC(CC(O)(C4)C2)C3)CC1	none (no result: EBV gp42 inh)
CCN(CC)S(=O)(=O)c1ccc(N2CCCC2)c(NS(=O)(=O)c2ccccc2)c1	none
Cc1cccn2c(=O)c3cc(C#N)c(=NC(=O)c4ccncc4)n(CCCOC(C)C)c3nc12	LANA-H2B inh 8.9, GLD-1 RNA inh 44 | GLD1 RNA confirm inactive
COC(=O)CNC(=O)COC(=O)/C=C/c1ccc(F)cc1	none
O=C(CNC(=O)C12CC3CC(CC(C3)C1)C2)NCc1ccccc1	none (no result: EBV gp42 inh)
N#CC(c1nc2ccccc2nc1N1CCCC1)S(=O)(=O)c1ccccc1 (stereo unspecified)	LANA-H2B inh 17, GLD-1 RNA inh 40, EBV gp42 inh 102 | GLD1 RNA confirm inactive
CCOC(=O)C1=CCN(S(=O)(=O)c2ccccc2Cl)C1c1cccc(F)c1 (stereo unspecified)	none (no result: LANA-H2B inh, C-LANA FP, GLD-1 RNA inh, Keap1-Nrf2 PPI, EBV gp42 inh)
Cc1c(NC(=O)C(C)OC(=O)c2cc(-c3cccc4ccccc34)nc3ccccc23)c(=O)n(-c2ccccc2)n1C (stereo unspecified)	GLD-1 RNA inh 38 | GLD1 RNA confirm inactive
N#CCCn1cc(C=O)c(-c2cccs2)n1	GLD-1 RNA inh 69 | GLD1 RNA confirm inactive
Cc1nn2c(NCCCN(C)C)c3c(nc2c1-c1ccccc1)CCC3	GLD-1 RNA inh 31 | GLD1 RNA confirm inactive
COc1ccc(Nc2ncc3c(n2)CC(c2ccc(OC)cc2)CC3=O)cc1 (stereo unspecified)	GLD-1 RNA inh 45 | GLD1 RNA confirm inactive
CN(C)c1ccc(C(=S)N2CCN(Cc3ccccc3)CC2)cc1	none
CC1CCN(C(=O)COC(=O)c2cccc(NS(=O)(=O)c3ccccc3)c2)CC1	none (no result: EBV gp42 inh)
CCOC(=O)C1=C2NC(=O)c3ccccc3N2C(=O)C1	GLD-1 RNA inh 52 | GLD1 RNA confirm inactive
COCCNC(=O)c1c(N)n(CCC2=CCCCC2)c2nc3ccccc3nc12	GLD-1 RNA inh 38 | GLD1 RNA confirm inactive
O=C(O)c1ccc2c(c1)C(=O)/C(=C/c1ccccc1)C2=O	GLD-1 RNA inh 46 | GLD1 RNA confirm inactive
C/C(=N/NC(=O)CNc1ccc(Cl)cc1C)c1ccc(C)cc1	none
COc1cc(CNC2CCCC2)cc(Cl)c1OCc1ccc(F)cc1	GLD-1 RNA inh 51.9 | GLD1 RNA confirm inactive
COc1ccc(S(=O)(=O)C(C#N)c2nc3ccccc3nc2N2CCCCC2)cc1 (stereo unspecified)	GLD-1 RNA inh 69 | GLD1 RNA confirm inactive
CC(C)CCN(C)C1CCN(C(=O)Nc2c(F)cccc2F)CC1	GLD-1 RNA inh 35 | GLD1 RNA confirm inactive
Cc1ccc(/C=C/c2nc3ccccc3[nH]2)o1	GLD-1 RNA inh 32 | GLD1 RNA confirm inactive
CCC(CC)C(=O)NCc1ccc2c(c1)cc(C)n2C	none
C/C(Cc1ccccc1)=N\NC(=O)CNC(=O)c1ccc(Cl)cc1	GLD-1 RNA inh 62 | GLD1 RNA confirm inactive
Oc1cc(NCCc2cccnc2)cc2cccnc12	GLD-1 RNA inh 39 (no result: EBV gp42 inh) | GLD1 RNA confirm inactive
Nc1nn(-c2cccc(F)n2)cc1-c1ccccc1	none (no result: LANA-H2B inh, GLD-1 RNA inh)
Cc1ccc(S(=O)(=O)NC(=O)C2(C)CCN2C(=O)c2ccccc2)cc1 (stereo unspecified)	none (no result: LANA-H2B inh, C-LANA FP, GLD-1 RNA inh, Keap1-Nrf2 PPI, EBV gp42 inh)
CCSC1(SCC)N=C(N)C2(C#N)C(c3ccccc3)NC3=C(CCC3)C12C#N (stereo unspecified)	GLD-1 RNA inh 49.8 | GLD1 RNA confirm inactive
COc1cc(C)ccc1S(=O)(=O)NC(=O)C1(C)CCN1C(=O)Cc1ccc(C(C)(C)C)cc1 (stereo unspecified)	none (no result: LANA-H2B inh, C-LANA FP, GLD-1 RNA inh, Keap1-Nrf2 PPI, EBV gp42 inh)
CCOc1ccc(/C=N/O)cc1	none
N#Cc1c(SCc2ccc(Cl)cc2)sc(C(=O)c2ccccc2)c1N	none
Cc1cc(NC(=O)/C=C/c2ccccc2Cl)n(-c2nc3ccccc3[nH]2)n1	GLD-1 RNA inh 34 | GLD1 RNA confirm inactive
O=C1CCCN1CCCNc1nc(NCc2ccccc2)nc2ccsc12	none (no result: LANA-H2B inh, C-LANA FP, GLD-1 RNA inh, Keap1-Nrf2 PPI, EBV gp42 inh)
CNc1nnc(-c2ccc(N(C)C)cc2)s1	none
COc1ccc2nc(N3CCCCC3)c(C#N)cc2c1	GLD-1 RNA inh 46, EBV gp42 inh 58 | GLD1 RNA confirm 65
CCC(C)Nc1nc(OC(C(F)(F)F)C(F)(F)F)nc(OC(C(F)(F)F)C(F)(F)F)n1 (stereo unspecified)	GLD-1 RNA inh 35.5 | GLD1 RNA confirm inactive
O=[N+]([O-])c1nn(-c2ccc3c(c2)OCCO3)n(O)c1=NCc1ccc(F)cc1Cl	GLD-1 RNA inh 32 | GLD1 RNA confirm inactive
